Bioassay records deposited in PubChem by National Center for Advancing Translational Sciences (NCATS).
Pf Dd2 inh = blocks in vitro growth of P. falciparum Dd2 | 120,000 tested, 4.3% active | AID 1347417 | P. falciparum Dd2 growth, SYBR Green, 72 h | Potency, µM (highest dose often 28.9 µM), for inactives: at the highest dose activity, negative = inhibition, actives largely listed as inhibitors; active = well fitted inhibition curve with a large enough effect;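 also: plate controls were DMSO vehicle for no effect and reference drug for full effect; nearly all actives have a fitted effect of over 65% in size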
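Readout: SYBR Green fluorescence, 485 nm excitation, 535 nm emission, after ~16 h lysis at 37C. Before that, Dd2-infected red cells (2.5% hematocrit) grew 72 h with compound, 29 uM top final concentration.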
An asterisk follows results filed as active; i = inactive; [ ] = remark or other dose. Only a selection was taken, and hits are over-represented in it overall. Potency is read from the fitted curve at half-maximal effect.

SMILES	Pf Dd2 inh
COCCOC1CN(C2CCN(C(=O)c3ccc(C)nc3)CC2)C12CCCCC2 (stereo unspecified)	i
Cc1ccc(NC(=O)Nc2csc3c2CCCC3)c(C)c1	i[5.79 µM]
COc1ccc(CN(C)C(=O)Cn2nnnc2CN2CCOCC2)c2cccnc12	-4%
CCC1=C(C(=O)OC)C(c2ccc(OC)cc2OC)N2C(CC(=O)NC3CC3)=CSC2=N1 (stereo unspecified)	-6%
O=C(Nc1ccccc1)c1cnc2c(c1)N(C(=O)Cc1ccc(O)cc1)CCC2	-20%[44.1 µM]
CCOCCCNC(=O)CCc1cc2cc(C)ccc2[nH]c1=O	8%
O=C(CCn1c(=O)c2cccn2c2cccnc21)N1CCN(c2cccc(C(F)(F)F)c2)CC1	i
COc1ccc(OC)c(NC(=O)CCn2ccn3nc4c(c3c2=O)CCCC4)c1	i
O=C(NC[C@H]1O[C@@H](CO)[C@@H](O)[C@H]1N1CCN(c2cccc(C(F)(F)F)c2)CC1)Nc1ccc(F)cc1F	i
COc1ccc2c(c1)CN(C(=O)COCc1ccccc1)CC[C@H]1COC(=O)N21	17%[44.1 µM]
O=Cc1ccccc1-c1cnc2ccccc2c1	-14%[44.1 µM]
O=C(CSc1nc2c([nH]c3ccccc32)c(=O)n1-c1ccc(Cl)cc1)N1CCc2ccccc21	61%
COc1ccc(NC(=O)N2CCn3nnc(CCC(=O)NC4CC4)c3C2)cc1	-21%
CCc1cc(=O)n(CC(=O)Nc2cc(OC)c(OC)c(OC)c2)c(N2CCOCC2)n1	-4%
COc1cccc(-c2cn3c(n2)sc2cc(C(=O)NCCC4=CCCCC4)ccc23)c1	i
CC1=C[C@@H](CNS(=O)(=O)c2cccc(C#N)c2)[C@H](C(C)C)C[C@H]1CC(=O)Nc1ccccn1	-21%
COc1cccc(CC(=O)N2CCCC3(C2)NC(=O)N(Cc2ccc(Cl)cc2)C3=O)c1 (stereo unspecified)	i
Cc1ccc(NC(=O)CN2CCSc3ccc(S(=O)(=O)N4CCCC4)cc32)cc1	7.9µM*
CCCCC(=O)OC1=C(C(=O)c2ccccc2)N(CC)S(=O)(=O)c2ccccc21	1%
COCCN(CCOC)CC[C@@H]1CC[C@H](O)[C@@H](C(=O)NC2CCCCC2)O1	-12%[44.1 µM]
O=C(c1nc(-c2ccc(F)cc2)c2cnccn12)N1CCN(c2ncccn2)CC1	i
COc1ccc(CCNc2ncnc3c2CN(c2ccccc2F)C(=O)CN3C)cc1	i
O=C(C1COc2ccccc2O1)N(Cc1cccnc1)c1nc2ccc(F)cc2s1 (stereo unspecified)	i
COc1ccc(C(=O)NC(C(=O)N2CCCC2)C2CCN(C(=O)c3ccc(OC)cc3)CC2)cc1 (stereo unspecified)	i
CCCN1CCC2(CCN([S+](=O)([O-])c3cccs3)CC2)Oc2ccccc21	11µM*
SMILES	Pf Dd2 inh
Cc1ccsc1CN(Cc1ccco1)C(=O)c1ccc(Cl)cc1	13%
COc1ccc(CC(=O)NC2CCN(c3cn[nH]c(=O)c3)CC2)cc1	-25%
COc1cccc(N2CCN(c3nc4ccc(C(=O)c5ccccc5)cc4n4c(C)nnc34)CC2)c1	6.3µM*
CCOc1ccccc1NC(=O)CN(CCc1ccccc1)S(=O)(=O)c1ccc(C)cc1	11µM*
O=C(COc1ccc(F)cc1)N1CCC(n2cc(-c3nc(C4CC4)no3)nn2)C1 (stereo unspecified)	5.6µM*
Cc1ccc(-c2noc([C@@H]3Cc4nc[nH]c4CN3Cc3cccs3)n2)cc1	-21%[44.1 µM]
Cc1ccc(OCC(O)Cn2c(=N)n(CCN3CCCCC3)c3ccccc32)cc1 (stereo unspecified)	2.8µM*
CCc1ccc(CN2CCC(C(=O)Nc3ccc(Oc4cccnc4)cc3)CC2)o1	11µM*
O=C(CC(c1ccccc1)c1ccccc1F)NCc1cccnc1 (stereo unspecified)	-10%
CCOc1ccccc1NC(=O)C1c2ccccc2C(=O)N(CCOC)C12CCCCC2 (stereo unspecified)	4µM*
CN(C)C(=O)c1cc(-c2ccc(S(C)(=O)=O)cc2)nc2c1cnn2C	18%
CC(C)C(=O)NC1CCN(c2cn[nH]c(=O)c2)CC1	-10%
O=C(Cn1c(=O)n(Cc2ccc(C(=O)NCc3ccccc3Cl)cc2)c(=O)c2ccccc21)Nc1ccc(F)cc1	-26%
O=C([C@@H]1C[C@H](Oc2ccccc2)CN1C(=O)c1ccsc1)N1CCOCC1	-5%
Cc1ccc(C)c(N2CCN(C(=O)c3cn(CC(C)C)c(=O)c4c3c3ccccc3n4C)CC2)c1	2.5µM*
COC(=O)CCNC(=O)C1c2ccccc2C(=O)N(CC(C)C)C12CCCCC2 (stereo unspecified)	-16%
Cc1c(C(=O)OCCOc2ccccc2)[nH]c2c1C(=O)CC(c1ccc(C(C)(C)C)cc1)C2 (stereo unspecified)	4µM*
O=C(c1ccc2ccccc2n1)N1C[C@@H](CO)[C@H](c2ccccn2)C1	-23%
O=C(Cn1nc2n(c1=O)CCN(Cc1cccc(Cl)c1)C2=O)NC1CCCC1	i
Cn1cc(-c2ccccc2F)c2nc(COc3ccccc3)cn2c1=O	i
Cc1ccc(C)c(Cn2c3ccccc3c3cnn(CC(=O)NC(C)c4ccccc4)c(=O)c32)c1 (stereo unspecified)	27%
CCc1cc(=O)n(CC(=O)N2CCN(c3ccc(OC)cc3)CC2)c(N2CCOCC2)n1	i
CCN1CCC(N(Cc2cccc(OC)c2)C(=O)Nc2ccc(C)cc2Cl)CC1	-14%
O=C(NC[C@H]1OC[C@@H](NC2CCCCC2)[C@@H]1O)c1cccs1	i
COCC(=O)Nc1ccc(-c2noc([C@@H]3CCCN3Cc3ccc(F)cc3)n2)cn1	-10%[44.1 µM]
SMILES	Pf Dd2 inh
O=C(c1cccs1)N1CCc2n[nH]c(=O)n2CC1	9%
COc1ccc2c(c1)CCc1sc(NC(=O)c3ccc(Br)cc3)nc1-2	-2%
O=C(c1ccc(=O)[nH]c1)N(CC1CCN(Cc2ccccc2F)CC1)CC1CCCO1 (stereo unspecified)	i
CC(C)c1nc2c(c(-c3ccc(Cl)cc3)n1)CCN(CC1CC1)CC2	-18%
CNc1oc(-c2ccc(COc3ccc(C)cc3)o2)nc1C#N	-16%
COc1ccccc1C1NC(=O)N(CC(=O)N2CCCC2)C2=C1C(=O)OC2 (stereo unspecified)	16%
Cc1ccc(CSc2nc3ccncc3n2Cc2nc(-c3ccc(Cl)cc3)oc2C)cc1	5%
COCCCNC(=O)c1ccc(-n2c(-c3ccccc3)cc3c2CCCCC3)cc1	5µM*
CCC(=O)N1CCN(c2nc3c(s2)CC(C(=O)NCc2cccc(OC)c2)CC3)CC1 (stereo unspecified)	-4%
CCc1ccccc1S(=O)(=O)N1CCN(C2CCN(CCC(C)C)C2=O)CC1 (stereo unspecified)	10µM*
CCOc1ccc(N2CC(c3nc4ccccc4n3CCC3CCCCC3)CC2=O)cc1 (stereo unspecified)	11µM*
NC(=O)CN1CCOC(Cc2cccc(C(F)(F)F)c2)C1 (stereo unspecified)	-4%
O=C(NCCCN1CCCC1=O)c1ccccc1C1CCNC1 (stereo unspecified)	-3%
Cc1cccc2ncc(C(=O)N3CC[C@H](CO)[C@@H](O)C3)c(=O)n12	-11%
COc1ccc(-c2noc(CN(C(=O)c3ccccc3Cl)C(C)C)n2)cc1	-4%
Cc1cc(C)nc(NC(=NCCc2c[nH]c3ccc(Cl)cc23)NC(=O)c2ccccc2C)n1	-4%
Cc1ccc(C2=CC(c3ccc(Cl)cc3)n3nc(-c4ccc(C)cc4)nc3N2)cc1 (stereo unspecified)	1.3µM*
COc1ccc(CN2CCC(CO)(CN3CCCC3)CC2)cc1C	i
COC(=O)CNC(=O)c1cc(-c2cnccc2Cl)c2cccn2n1	1%
O=C(NC1CCCCC1)N1Cc2[nH]cnc2C[C@H]1c1nc(-c2ccc3ccccc3c2)no1	i
